# DRD3 agonist: activates the human D3 dopamine receptor | P35462 | AID 652048 | D3R DiscoveRx beta-arrestin cells, luminescence, 90 min | 0.58% of 410,000 active | max activation, %; in the data active = max activation above about 30%; note: 0% is about no effect
#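 Agonist-mode cell screen: cells plated at 1500/well and incubated overnight at 37 °C, then exposed to library compounds for 90 min at 37 °C. Detection reagent was added for 30–60 min at room temperature, and luminescence was read.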
# D3 antag: blocks the human D3 dopamine receptor. P35462. D3R cells, DiscoveRx beta-arrestin luminescence, antagonist mode; hits give low values. max response, negative = inhibition, %. 2.5% of 360,000 active. AID 652054; in the data active = max response below about -50%; inconclusive = no clear call, values can overlap the other calls; note: % is set by controls: 0 for no effect and ±100 for the full control effect
#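 Cells expressing the human receptor were seeded at 1500 cells/well, incubated overnight at 37 degrees C in 5% CO2, then exposed to library compounds with dopamine controls for 90 minutes at 37 degrees C before luminescent detection.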
# GLP1R inv ag: GLP-1 receptor (human) inverse agonism. HEK293 GLP-1R CRE-luciferase, luminescence, 24 h; GLP-1R form is constitutively active. 1.6% of 410,000 active. Potency, µM (series often up to 38.3 µM), for the others: top-dose activity change, negative = inhibition, most hits filed as inhibitors. P43220; note: potency is the fitted concentration of half-maximal effect; % is set by controls: 0 for no effect and ±100 for the full control effect; nearly all actives have a fitted effect of over 55% in size
# Target sequence (P43220 whole entry, looked up): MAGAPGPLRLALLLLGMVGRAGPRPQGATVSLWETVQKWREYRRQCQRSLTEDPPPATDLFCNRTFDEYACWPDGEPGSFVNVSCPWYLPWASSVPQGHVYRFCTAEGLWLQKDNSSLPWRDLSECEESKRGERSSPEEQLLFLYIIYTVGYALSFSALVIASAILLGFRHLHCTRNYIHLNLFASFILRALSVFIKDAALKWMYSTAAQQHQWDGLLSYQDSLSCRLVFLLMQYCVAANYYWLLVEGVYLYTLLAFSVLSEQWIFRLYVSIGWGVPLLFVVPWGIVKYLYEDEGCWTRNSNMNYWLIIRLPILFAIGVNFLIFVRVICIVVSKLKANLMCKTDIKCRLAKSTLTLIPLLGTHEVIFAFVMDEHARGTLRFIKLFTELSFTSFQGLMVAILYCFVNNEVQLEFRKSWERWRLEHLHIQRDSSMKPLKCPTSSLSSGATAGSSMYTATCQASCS
#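 Luminescence readout: a drop in cAMP-driven luciferase signal flags inverse agonism at a constitutively active GLP-1R stably expressed in HEK293. Compound exposure lasted 24 hr at 37 deg C, 5% CO2.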
# GLP1R ag: activates the human GLP-1 receptor; 0.007% of 380,000 active; HEK293 GLP-1R CRE-luciferase, luminescence, 4-6 h; cells express a hypersensitive GLP-1R form; Potency, µM (doses to about 45.6 µM), for inactives: at the highest dose activation, most hits filed as activators; P43220; AID 624172; note: potency is the fitted concentration of half-maximal effect; % of control where 0% means no effect
# An asterisk follows results filed as active; u = inconclusive; x = not tested or not shown; [ ] = another dose, or the depositor's remark. Hits are enriched below; roughly 4.3% of the tested compounds scored in any of these assays. Unless noted, calls come from the whole dose curve; as a rule, active = well fitted curve in the direction sought with a large enough effect; inconclusive = small, poorly fitted or top-dose-only effect, or another doubt; inactive = no such curve, though single readings can be large; an effect the other way counts as inactive or inconclusive.
SMILES,DRD3 agonist,D3 antag,GLP1R inv ag,GLP1R ag
CCn1c2ccccc2c2cc(NC(=O)CNCC3CCCO3)ccc21 (centres undefined),-7.9,-11.7,10µM*,9.8%
NNc1nc(-c2ccccc2)cc(-c2ccccc2O)n1,-86.1,-99.5*,5.2%,-3.6%
COc1ccccc1N(Cc1ccccc1)S(=O)(=O)c1cccc(C(=O)NC2CC(C)(C)NC(C)(C)C2)c1,-23.1,-20.7,5.01µM*,-30.4%
O=[N+]([O-])c1cc(S(=O)(=O)Nc2ccccc2)ccc1-n1nnc2ccccc21,-24.3,-61.5*,-26.6%,-25.5%
Cc1cccc(NC(=O)CSc2nnc3[nH]c(=O)cc(-c4ccccc4)n23)c1C,-30.5,x,4.2%,x
COCCCNc1ccn2nc(-c3cccc(OCc4ccccc4)c3)cc2n1,-4.1,81.1,u,-18.6%
COc1ccc(-c2nc(CCNC(=O)c3cc(OC)c(OC)c(OC)c3)cs2)cc1,-8.2,x,-4.8%,x
CCCCCCCCCCCCN1[C@@H](CC(=O)O)c2cc(C(F)(F)F)ccc2S1(=O)=O,36.7*,1.8,u,3.6%
CCc1ccc2c(c1)c(N=NC1=NC(=O)CS1)c(O)n2CC,-22.9,-88.1*,11.8%,5.9%
NC(=S)Nc1cccc2cc3ccccc3cc12,3.4,u,0.8%,-10.1%
CC1CCN(CCCCOc2cccc(C(C)C)c2)CC1,-20.1,-107.7*,u,4.7%
CCN(CCn1cccn1)Cc1ccccc1OCC(O)CN1CCc2ccccc2C1 (centres undefined),-20.3,-57.7*,u,-2.4%
O=C1C(=O)c2ncccc2-c2cccnc21,11.2,x,x,-0.6%
Cc1cc(OCC(=O)Nc2cc(-c3nc4ccccc4[nH]3)ccc2C)ccc1Cl,18.8,x,-1.6%,x
CCN(CC)CCSc1nnc2c3ccccc3n(Cc3ccccc3)c2n1,-22.7,-93.0*,u,9.4%
CCC1Nc2ncnc(N3CCN(c4ccccc4)CC3)c2N(Cc2ccccc2)C1=O (centres undefined),-59.9,-142.4*,u,-1.4%
Cc1ccccc1C(=O)N1CCC(C(=O)Nc2nc3ccc(F)cc3s2)CC1,22.1,12.0,10µM*,-7.0%
CC(C)=CCC/C(C)=C\CC/C(C)=C\CC/C(C)=C\CC1=C(C)C(=O)c2ccccc2C1=O,x,x,x,1.2%
Cc1ccc(CNC(=O)Cn2cc(S(=O)(=O)Cc3ccccc3Cl)c3ccccc32)cc1,-9.8,x,-11.6%,x
CC(=O)c1cccc(NC(=O)Nc2sc3nc4n(c(=O)c3c2C)CCC(C)CC4)c1 (centres undefined),-16.4,x,u,x
COc1ccc2cc(Br)ccc2c1CC(=O)NC(C)(C)C,1.5,-12.1,12.6µM*,1.7%
Cc1nn(Cc2noc(C(=O)NCc3cccc(F)c3)n2)c(C)c1Br,5.1,x,u,16.4%
O=S(=O)(NCC(c1ccco1)N1CCN(c2ccc(F)cc2)CC1)c1ccc(F)cc1 (centres undefined),-18.0,16.6,10µM*,1.9%
Cc1cc(C)cc(-n2c(SCC(=O)N3CCc4ccccc43)nc3c([nH]c4ccccc43)c2=O)c1,2.4,x,7.1%,-2.8%
CC(CC(=O)Nc1cccnc1)c1ccccc1 (centres undefined),41.7*,-11.4,9.4%,-0.7%
SMILES,DRD3 agonist,D3 antag,GLP1R inv ag,GLP1R ag
CCOc1cc(C(=O)Nc2ccc3c(c2)n(C)c(=O)c(=O)n3C)cc(OCC)c1OCC,-1.5,x,0.4%,x
c1ccc(-c2nc(NCC3CCCO3)c3ccccc3n2)nc1 (centres undefined),0.0,-52.8*,0.0%,5.5%
CC1C(=O)C(C)C(c2cc(Br)ccc2O)NC1c1cc(Br)ccc1O (centres undefined),4.7,u,5.01µM*,6.8%
CCC(=O)O[C@@H]1CC(=O)O[C@H](C)C/C=C/C=C/[C@H](O)[C@H](C)C[C@H](CC=O)[C@H](O[C@@H]2O[C@H](C)[C@@H](O[C@H]3C[C@@](C)(O)[C@@H](OC(=O)CC)[C@H](C)O3)[C@H](N(C)C)[C@H]2O)[C@H]1OC,7.4,x,x,x
COc1ccc2c(=O)c(-c3ccc(C)cc3)c(-c3ccccc3)oc2c1,3.2,4.1,7.94µM*,-2.6%
CSc1ccccc1NC(=O)CN(C)Cc1ccc(Br)cc1,-37.7,u,7.08µM*,17.4%
Cc1nn(CC(=O)NCc2ccc(N(C)C)cc2)c(=O)c2nn(-c3ccccc3)c(C)c12,-1.3,x,-26.1%,x
O=C(NCCN1CCN(c2ccccc2)CC1)c1cccn2c(=O)c3ccccc3nc12,-0.3,10.0,36.5%,15.5%
CCNC(=O)CSc1nnc(C2CC2)n1-c1ccccc1,0.6,-24.8,12.9%,-17.3%
Cc1ccc(N2CCN(C(=O)c3ccc(Nc4nc5ccccc5n5nnnc45)cc3)CC2)c(C)c1,-6.4,x,18.9%,x
Cc1ccc(NC(=O)c2c(NC(=O)C(F)(F)F)sc3c2CCCCC3)cc1,6.4,x,u,x
CO[C@]1(NC(=O)Cc2cccs2)C(=O)N2C(C(=O)O)=CC(COC(N)=O)S[C@H]21 (some centres undefined),x,x,x,-4.4%
Cc1c(C(=O)NCc2ccc(OC(C)C)cc2)sc2ncnc(N(C)C3CCCCC3)c12,-10.2,x,3.0%,x
O=C1CN(C(=O)c2ccc(Br)o2)C(c2ccccc2)c2cc(Br)ccc2N1 (centres undefined),2.7,41.3,7.08µM*,-3.8%
Cc1ccc(C(C)C)c(OCCCn2c(=O)oc3ccccc32)c1,4.2,x,u,x
CCOC(=O)C1CCCN(C(=O)c2cc3c(=O)n(C)c4ccccc4c3s2)C1 (centres undefined),6.8,x,5.5%,x
CCCCn1nnnc1C(CCc1ccccc1)N1CCN(C/C=C/c2ccccc2)CC1 (centres undefined),-13.4,-57.8*,u,-2.6%
Cc1ccccc1C(=O)NC1CC2CCCC(C1)N2CC(C)C (centres undefined),-1.5,-4.8,-6.4%,-0.8%
O=C1C=C(c2cccc(OCc3ccccc3)c2)C[C@@H](c2ccc3c(c2)OCO3)C1,34.8*,-10.7,u,8.5%
CCc1ccc(/C=C2\SC(=S)N(CCCC(=O)N3CCN(C)CC3)C2=O)cc1,-5.3,33.3,10µM*,2.4%
CCOc1cc(/C=C2\N=C(SC(C)C(N)=O)N(c3ccc(OC(F)F)cc3)C2=O)ccc1O (centres undefined),-13.0,-56.5*,u,-3.7%
CCOc1ccccc1NS(=O)(=O)c1c(-c2ccc(C)cc2)csc1C(=O)OC,-7.1,x,11.2µM*,x
Cc1nc(C)c(C(=O)O)s1,46.8*,-21.4,12.5%,-8.5%
C(=C\c1ccccc1)/CN1CCN(C(CCc2ccccc2)c2nnnn2-c2ccc3c(c2)OCCO3)CC1 (centres undefined),-12.4,-109.6*,u,1.5%
COc1ccccc1CNc1ncnc2c1cnn2-c1ccc(C)cc1,8.2,x,u,x
O=C(CN1C2CCCC1CC(NC(=O)c1ccco1)C2)Nc1ccccc1 (centres undefined),-12.9,-58.2*,u,-3.4%
O=c1c2c3c(sc2n(CCN2CCCCC2)c(=O)n1Cc1ccco1)CCCCC3,-46.0,-92.8*,u,u
